# According to PubChem BioAssay (Tox21):
# Values joined by “and” are separate entries in the source; they are usually repeats but may differ in a detail not shown here. Equal values may be shown once. A number with no mark means an inactive call. Inconclusive results are not listed. Where a call stands in place of a potency, no number is given. Active and inactive are the calls of the source. Unless noted, calls follow the shape of the dose curve; as a rule, active = well fitted curve in the direction sought with a large enough effect in the repeat runs; inconclusive = weak or mixed curves; inactive = no such curve, though single readings can be large; an effect the other way counts as inactive or inconclusive.
# Columns and labels:
# [1] = target: Thyrotropin receptor (Homo sapiens) (UniProt P16473); experiment: qHTS assay to identify small molecule antagonists of the thyroid stimulating hormone receptor (TSHR) signaling pathway (AID 1259385; calls by dose curve; also: nearly all actives have a fitted effect of over 20% in size; also: potency is read from the fitted curve at half-maximal effect); details: TSHR-HEK293 cAMP HTRF, TSH-stimulated antagonist mode; series mostly up to 92.4 µM
# How it was run: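 TSHR-HEK293 cells were plated and held 18 h at 37C/5% CO2, then given compound plus Ro20-1724 and stimulated with TSH at 1.5 ng/mL final. After 30 min at room temperature, cAMP was detected with cAMP-d2/anti-cAMP-cryptate (1 h) by fluorescence.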
# [2] = qHTS assay to identify small molecule agonists of the estrogen receptor alpha (ER-alpha) signaling pathway in the presence of an antagonist - cell viability counter screen (AID 1259386); details: VM7Luc4E2 viability, CellTiter-Fluor fluorescence, 22 h; series mostly up to 92.4 µM;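 also: cells exposed to compounds for 22 h at 37 °C before the viability read; nearly all actives have a fitted effect of over 30% in size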; also: potency is read from the fitted curve at half-maximal effect
# How it was run: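 Using estrogen-depleted VM7Luc4E2 cells, the 15-concentration compound series was applied together with 10.0nM ICI-182,780 and incubated 22hr at 37C/5% CO2. Cell viability was then scored by CellTiter-Fluor.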
# [3] = target: Progesterone receptor (Homo sapiens) (UniProt P06401); experiment: qHTS assay to identify small molecule agonists of the progesterone receptor (PR) signaling pathway (AID 1346784; calls by dose curve; also: nearly all actives have a fitted effect of over 30% in size; also: potency is read from the fitted curve at half-maximal effect); details: PR-UAS-bla HEK293T, beta-lactamase FRET ratio, 16 h; series mostly up to 92.4 µM
# How it was run: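 Agonist mode, quantitative HTS format in a HEK 293T line expressing a UAS-controlled beta-lactamase reporter; 16 hr compound exposure at 37C in 2% charcoal-stripped FBS, then LiveBLAzer B/G FRET fluorescence.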
# [4] = target: Progesterone receptor (Homo sapiens) (UniProt P06401); experiment: qHTS assay to identify small molecule antagonists of the progesterone receptor (PR) signaling pathway (AID 1346795; active = well fitted inhibition curve with a large enough effect in the signal ratio in the repeat runs, not every such curve was filed as active; the % refers to the signal ratio; also: potency is read from the fitted curve at half-maximal effect); details: PR-UAS-bla HEK293T, beta-lactamase FRET ratio, 16 h; series mostly up to 92.4 µM
# How it was run: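 HEK293T PR-UAS-bla reporter cells in charcoal-stripped serum (2%) received compound after a 6 hr settling period, followed by R5020 agonist at 1 nM final; 16 hr incubation preceded the FRET substrate step and fluorescence measurement.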
# [5] = qHTS assay to identify small molecule antagonists of the TGF-beta/Smad signaling pathway - cell viability counter screen (AID 1346824); details: SBE-bla HEK293T viability, CellTiter-Glo luminescence; series mostly up to 76.8 µM; also: nearly all actives have a fitted effect of over 50% in size
# How it was run: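 SBE-bla HEK 293T cells were plated overnight at 37 C, then given compounds in DMSO plus TGF-beta1 (added as 0.25 ng/mL solution) for 5 hr. After the bla read, CellTiter-Glo was added to the same wells and luminescence read after 30 min at room temperature.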
# [6] = qHTS assay to identify small molecule agonists of the TGF-beta/Smad signaling pathway - cell viability counter screen (AID 1346829); details: SBE-bla HEK293T viability, CellTiter-Glo luminescence, 5 h; series mostly up to 76.8 µM; also: top concentration of the series differs between compounds; nearly all actives have a fitted effect of over 45% in size
# How it was run: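 Here the cytotoxicity of library compounds is measured in SBE-bla HEK 293T cells treated for 5 hr, using CellTiter-Glo added to wells already read for the beta-lactamase reporter.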
# [7] = qHTS assay to identify small molecule agonists of the TGF-beta/Smad signaling pathway (AID 1346859; active = well fitted activation curve with a large enough effect in the signal ratio in the repeat runs, not every such curve was filed as active; the % refers to the signal ratio); details: SBE-bla HEK293T, TGF-beta/Smad beta-lactamase reporter, 5 h; series mostly up to 76.8 µM
# How it was run: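 Smad-responsive beta-lactamase reporter cells (HEK 293T) received compounds from DMSO stocks after overnight attachment, were incubated 5 hr, then treated 2 hr with FRET substrate before dual-emission fluorescence measurement (405 nm excitation).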
# [8] = target: Thyrotropin-releasing hormone receptor (Homo sapiens) (UniProt P34981); experiment: qHTS assay to identify small molecule antagonists of the thyrotropin-releasing hormone receptor (TRHR) signaling pathway (AID 1346877; active = well fitted inhibition curve with a large enough effect in the repeat runs, not every such curve was filed as active); details: TRHR-HEK293, TRH-induced calcium fluorescence, antagonist mode; series mostly up to 51.3 µM
# How it was run: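 Calcium signal in dye-loaded TRHR/HEK293 cells; compounds added 5 min before TRH (1 nM final); fluorescence monitored 3 min at 1 s steps.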
# [9] = target: Thyrotropin-releasing hormone receptor (Homo sapiens) (UniProt P34981); experiment: qHTS assay to identify small molecule agonists of the thyrotropin-releasing hormone receptor (TRHR) signaling pathway (AID 1346891; calls by dose curve;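 also: HEK293 cells expressing TRHR with calcium dye readout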); details: TRHR-HEK293 calcium fluorescence, agonist mode; series mostly up to 57.6 µM
# How it was run: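 Agonist-mode calcium mobilisation screen: TRHR-transfected HEK293 cells cultured overnight (18 h), dye-loaded for 2 h at 37 °C, exposed to compounds, and monitored by fluorescence for 3 min.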
# [10] = Human pregnane X receptor (PXR) small molecule agonists, qHTS cell viability counter screen (AID 1346977); details: PXR-Luc HepG2 viability, CellTiter-Fluor, 24 h; series mostly up to 92.4 µM; also: nearly all actives have a fitted effect of over 50% in size; also: potency is read from the fitted curve at half-maximal effect
# How it was run: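 Measures live-cell protease fluorescence (CellTiter-Fluor) in PXR-Luc HepG2 cells treated 24hr with compounds at 37C. Cells had 5hr to attach before pin transfer of DMSO solutions.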
# [11] = Caspase-3/7 induction in CHO-K1 cells by small molecules, qHTS assay (AID 1346980); details: CHO-K1 caspase-3/7 induction, Caspase-Glo luminescence, 17 h; series mostly up to 92.4 µM; also: nearly all actives have a fitted effect of over 15% in size
# How it was run: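 Wild-type cells were seeded at 1,500 per well and settled 5 hr at 37 C, 5% CO2, then exposed to DMSO-dissolved compounds for 17 hr. Caspase-Glo 3/7 reagent was added, and luminescence was read after 30min at room temperature.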
# [12] = target: Nuclear receptor subfamily 1 group I member 2 (Rattus norvegicus) (UniProt Q9R1A7); experiment: Rat pregnane X receptor (rPXR) activation by small molecules, qHTS assay (AID 1346983); details: rPXR luciferase reporter cells, One-Glo luminescence, 24 h; max activation: hits give high values; also: nearly all actives have a fitted effect of over 20% in size
# How it was run: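 Cell-based rPXR luciferase reporter assay, 2,000 cells per well, rested 5hr at 37 C before compound addition in DMSO, then 24 hr at 37 C. One-Glo reagent was added and luminescence read after 30 min at room temperature.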
# [13] = qHTS assay to identify small molecule agonists of the progesterone receptor (PR) signaling pathway - cell viability counter screen (AID 1346799; calls by dose curve; also: nearly all actives have a fitted effect of over 45% in size; also: potency is read from the fitted curve at half-maximal effect); details: PR-UAS-bla HEK293T viability, CellTiter-Glo luminescence, 16 h; series mostly up to 92.4 µM
# How it was run: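 Counter screen for cytotoxicity: compound-treated PR-UAS-bla HEK293T cells (16 hr, 37C, 5% CO2) were assayed with CellTiter-Glo, luminescence measured after 30 min at room temperature.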
# [14] = Caspase-3/7 induction in CHO-K1 cells by small molecules, qHTS cell viability counter screen (AID 1346979); details: CellTiter-Fluor fluorescence, 17 h; series mostly up to 92.4 µM; also: nearly all actives have a fitted effect of over 35% in size; also: potency is read from the fitted curve at half-maximal effect
# How it was run: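 In the same wells as the caspase read, viability of compound-treated wild-type CHO-K1 cells was assessed using CellTiter-Fluor, added after 16hr at 37C and measured by fluorescence following 1hr further incubation.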
# [15] = Caspase-3/7 induction in HepG2 cells by small molecules, qHTS cell viability counter screen (AID 1346981); details: CellTiter-Fluor fluorescence, 17 h; series mostly up to 92.4 µM; also: nearly all actives have a fitted effect of over 30% in size; also: potency is read from the fitted curve at half-maximal effect
# How it was run: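 After a 5-hr attachment period at 37 C and 5% CO2, wild-type HepG2 cells received compounds in DMSO. Sixteen hours later CellTiter-Fluor was dispensed and the fluorescent signal quantified after a further hour.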
# [16] = Caspase-3/7 induction in HepG2 cells by small molecules, qHTS assay (AID 1346978); details: HepG2 caspase-3/7 activation, Caspase-Glo luminescence, 17 h; series mostly up to 92.4 µM; also: nearly all actives have a fitted effect of over 15% in size; also: potency is read from the fitted curve at half-maximal effect
# How it was run: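 Wild-type HepG2 cells (2,000/well) were settled 5 h at 37 C, 5% CO2, then exposed to compounds in DMSO for 17 h. Caspase-3/7 activity was read by luminescence 30 min after adding Caspase-Glo 3/7 reagent at room temperature.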
# [17] = target: Nuclear receptor subfamily 1 group I member 2 (Homo sapiens) (UniProt O75469); experiment: Human pregnane X receptor (PXR) small molecule agonists, qHTS assay (AID 1346982); details: PXR-Luc HepG2, CYP3A4 luciferase reporter, 24 h; series mostly up to 92.4 µM; also: nearly all actives have a fitted effect of over 35% in size; also: potency is read from the fitted curve at half-maximal effect
# How it was run: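 Tox21 qHTS; PXR-Luc HepG2; compounds pinned from DMSO; 24 hr, 37 C; ONE-Glo luciferase detection, 30 min room temperature.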
# [18] = qHTS assay to identify small molecule antagonists of the progesterone receptor (PR) signaling pathway - cell viability counter screen (AID 1346798); details: PR-UAS-bla HEK293T viability, CellTiter-Glo luminescence, 16 h; series mostly up to 92.4 µM; also: nearly all actives have a fitted effect of over 50% in size
# How it was run: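 Same-well multiplex: after 16 hr at 37C with compound and R5020 stimulation, HEK293T cells carrying a UAS-bla reporter received LiveBLAzer substrate (2 hr RT), then CellTiter-Glo (30 min RT) for luminescent viability.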
# Progesterone receptor (Homo sapiens), sequence (P06401 whole entry, looked up): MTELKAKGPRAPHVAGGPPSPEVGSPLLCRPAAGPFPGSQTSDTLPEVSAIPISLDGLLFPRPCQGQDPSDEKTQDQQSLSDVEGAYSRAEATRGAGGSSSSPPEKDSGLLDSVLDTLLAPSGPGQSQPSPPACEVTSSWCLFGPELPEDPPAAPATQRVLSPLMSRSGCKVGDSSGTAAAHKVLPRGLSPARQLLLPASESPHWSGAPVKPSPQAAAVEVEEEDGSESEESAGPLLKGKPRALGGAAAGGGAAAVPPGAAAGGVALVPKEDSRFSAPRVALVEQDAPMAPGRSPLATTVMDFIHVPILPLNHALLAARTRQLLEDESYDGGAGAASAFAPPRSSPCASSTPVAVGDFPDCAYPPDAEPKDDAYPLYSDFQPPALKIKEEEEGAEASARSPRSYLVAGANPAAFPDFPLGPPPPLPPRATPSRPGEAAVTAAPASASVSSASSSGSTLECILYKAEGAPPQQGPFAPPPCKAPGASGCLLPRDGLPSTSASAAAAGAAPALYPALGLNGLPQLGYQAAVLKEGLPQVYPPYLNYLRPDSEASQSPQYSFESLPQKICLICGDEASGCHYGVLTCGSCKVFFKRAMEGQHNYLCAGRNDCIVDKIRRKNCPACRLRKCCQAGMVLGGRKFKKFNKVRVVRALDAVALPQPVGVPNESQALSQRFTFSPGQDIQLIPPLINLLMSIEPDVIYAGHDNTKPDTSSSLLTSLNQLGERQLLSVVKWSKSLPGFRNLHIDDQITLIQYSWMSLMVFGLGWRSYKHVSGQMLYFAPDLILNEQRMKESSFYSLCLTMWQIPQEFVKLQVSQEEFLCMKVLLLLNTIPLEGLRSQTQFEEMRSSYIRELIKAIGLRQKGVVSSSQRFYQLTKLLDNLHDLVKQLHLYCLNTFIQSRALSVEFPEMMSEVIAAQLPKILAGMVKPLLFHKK
# Thyrotropin-releasing hormone receptor (Homo sapiens), sequence (P34981 whole entry, looked up): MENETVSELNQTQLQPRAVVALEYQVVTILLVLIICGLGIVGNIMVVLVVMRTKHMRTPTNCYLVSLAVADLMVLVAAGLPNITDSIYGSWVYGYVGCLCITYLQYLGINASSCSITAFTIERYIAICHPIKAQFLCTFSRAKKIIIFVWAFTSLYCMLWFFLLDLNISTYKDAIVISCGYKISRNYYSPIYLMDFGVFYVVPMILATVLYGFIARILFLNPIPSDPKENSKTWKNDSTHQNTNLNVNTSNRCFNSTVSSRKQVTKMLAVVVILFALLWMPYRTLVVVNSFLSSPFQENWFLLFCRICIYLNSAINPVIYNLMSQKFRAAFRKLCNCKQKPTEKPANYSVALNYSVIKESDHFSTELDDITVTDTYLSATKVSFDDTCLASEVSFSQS
# Nuclear receptor subfamily 1 group I member 2 (Homo sapiens), sequence (O75469 whole entry, looked up): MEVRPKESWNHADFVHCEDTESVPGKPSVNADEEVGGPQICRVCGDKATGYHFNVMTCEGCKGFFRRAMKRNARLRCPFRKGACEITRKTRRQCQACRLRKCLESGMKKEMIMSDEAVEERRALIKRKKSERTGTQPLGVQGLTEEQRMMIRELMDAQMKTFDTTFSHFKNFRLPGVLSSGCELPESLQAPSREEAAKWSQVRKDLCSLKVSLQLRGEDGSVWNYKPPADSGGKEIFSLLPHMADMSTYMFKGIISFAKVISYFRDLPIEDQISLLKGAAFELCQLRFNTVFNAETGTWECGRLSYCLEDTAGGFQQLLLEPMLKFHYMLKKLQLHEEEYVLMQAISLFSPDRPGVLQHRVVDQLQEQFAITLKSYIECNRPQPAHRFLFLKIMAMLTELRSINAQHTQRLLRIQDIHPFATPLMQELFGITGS
# Thyrotropin receptor (Homo sapiens), sequence (P16473 whole entry, looked up): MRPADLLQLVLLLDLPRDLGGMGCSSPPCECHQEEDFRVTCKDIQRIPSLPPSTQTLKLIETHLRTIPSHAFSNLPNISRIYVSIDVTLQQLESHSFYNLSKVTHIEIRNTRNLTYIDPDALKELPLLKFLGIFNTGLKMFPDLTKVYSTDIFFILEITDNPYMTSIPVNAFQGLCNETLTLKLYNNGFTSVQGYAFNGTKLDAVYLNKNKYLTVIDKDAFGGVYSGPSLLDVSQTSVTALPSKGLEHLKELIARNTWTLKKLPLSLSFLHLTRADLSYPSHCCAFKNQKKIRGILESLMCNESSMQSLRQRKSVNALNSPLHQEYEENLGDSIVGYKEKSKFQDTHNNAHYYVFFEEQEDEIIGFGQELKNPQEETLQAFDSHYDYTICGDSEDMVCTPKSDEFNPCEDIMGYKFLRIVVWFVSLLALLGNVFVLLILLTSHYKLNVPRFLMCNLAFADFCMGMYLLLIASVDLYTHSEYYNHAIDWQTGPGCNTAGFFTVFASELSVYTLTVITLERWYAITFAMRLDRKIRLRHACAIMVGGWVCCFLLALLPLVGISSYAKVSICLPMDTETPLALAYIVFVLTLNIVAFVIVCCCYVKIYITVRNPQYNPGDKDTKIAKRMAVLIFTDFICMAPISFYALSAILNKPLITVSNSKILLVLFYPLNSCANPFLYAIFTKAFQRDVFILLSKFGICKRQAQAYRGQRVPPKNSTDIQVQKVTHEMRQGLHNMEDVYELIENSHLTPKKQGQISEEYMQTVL
# Nuclear receptor subfamily 1 group I member 2 (Rattus norvegicus), sequence (Q9R1A7 whole entry, looked up): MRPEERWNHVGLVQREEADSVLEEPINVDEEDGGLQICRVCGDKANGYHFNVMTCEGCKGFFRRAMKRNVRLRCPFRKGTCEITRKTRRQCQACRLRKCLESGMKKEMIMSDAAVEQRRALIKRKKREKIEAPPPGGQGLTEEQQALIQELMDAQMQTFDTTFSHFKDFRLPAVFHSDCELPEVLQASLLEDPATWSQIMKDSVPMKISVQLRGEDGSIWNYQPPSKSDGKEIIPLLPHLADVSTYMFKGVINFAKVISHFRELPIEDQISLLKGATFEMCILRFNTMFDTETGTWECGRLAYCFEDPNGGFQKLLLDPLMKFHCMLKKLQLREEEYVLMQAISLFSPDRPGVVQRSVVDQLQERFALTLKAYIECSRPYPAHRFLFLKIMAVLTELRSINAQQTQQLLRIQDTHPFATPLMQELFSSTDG
SMILES,Potency [1],Potency [2],Potency [3],Potency [4],outcome [5],Potency [6],Potency [7],outcome [8],outcome [9],Potency [10],outcome [11],max activation [12] [%],Potency [13],Potency [14],Potency [15],Potency [16],Potency [17],Potency [18]
CN(C)CC/C=C1\c2ccccc2Sc2ccc(Cl)cc21,26.6 µM (active),inactive,inactive,21.1 µM (active),inactive,inactive,inactive,inactive,inactive,29.8 µM (active),inactive,3.57,,,,,,
Cc1cc([N+](=O)[O-])ccc1N,inactive,47.9 µM (active),inactive,,inactive,inactive,inactive,,,,inactive,,inactive,53.8 µM (active),33.9 µM (active),,,
O[C@@H](CNC[C@H](O)[C@H]1CCc2cc(F)ccc2O1)[C@@H]1CCc2cc(F)ccc2O1,inactive,inactive,,26.6 µM (active),inactive,,inactive,,,29.8 µM (active),,,29.8 µM (active),33.5 µM (active),,33.5 µM (active),inactive,
BrC(Br)C(Br)Br,inactive,inactive,inactive,inactive,inactive,,inactive,inactive,inactive,inactive,inactive,,inactive,inactive,,inactive,inactive,
COC(=O)Nc1nc2ccc(C(=O)C3CC3)cc2[nH]1,inactive,inactive,inactive,,,inactive,inactive,,,inactive,inactive,,,,inactive,inactive,8.41 µM (active),
CCCCCCCCCCCCCOS(=O)(=O)O,inactive,inactive,inactive,inactive,,inactive,inactive,,,inactive,inactive,,,,inactive,inactive,inactive,
O=C(C(=O)c1ccco1)c1ccco1,inactive,,2.75 µM (active),inactive,inactive,inactive,inactive,,,inactive,inactive,,,inactive,inactive,inactive,inactive,inactive
CC(C)c1ccc(C#N)cc1,,inactive,inactive,inactive,inactive,inactive,inactive,inactive,inactive,inactive,inactive,,inactive,inactive,inactive,inactive,inactive,inactive
COc1ccc2nc(S(=O)Cc3ncc(C)c(OC)c3C)[nH]c2c1 (stereo not drawn),inactive,,inactive,,inactive,inactive,inactive,inactive,inactive,inactive,inactive,,,67.8 µM (active),inactive,inactive,53.8 µM (active) and 26.6 µM (active),
CC(C)C(=O)OCCOc1ccccc1,inactive,,inactive,inactive,inactive,inactive,inactive,inactive,inactive,inactive,inactive,,inactive,inactive,inactive,inactive,inactive,inactive
C=Cc1ccc(OC(C)=O)cc1,inactive,,inactive,inactive,inactive,inactive,inactive,,,inactive,inactive,,inactive,inactive,inactive,inactive,,inactive
